PubChem BioAssay (NCI)
This is part of a sample that, as a whole, favours compounds with a hit. Of some 79,000 tested, about 15% had one in any assay. Activity calls are given as the source filed them. Cut-off read from the data, not from the text of the source: active = growth inhibition above about 70%; inactive = the rest.

Legend:
[1] = NCI Yeast Anticancer Drug Screen. Data for the rad52 strain (AID 147);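 note: 0% = growth of vehicle-treated control cultures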; conditions: S. cerevisiae rad52 mutant growth inhibition, hits give high values
Summary of the method: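 Vehicle-treated cultures served as the reference for growth inhibition of compound-exposed yeast bearing a DNA repair mutation.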

[2] = NCI Yeast Anticancer Drug Screen. Data for the wt1 strain (AID 149);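 note: 0% = growth of vehicle-treated wt1 cultures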; conditions: S. cerevisiae wt1 strain (SPY 50644) growth inhibition, hits give high values
Summary of the method: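 Yeast wt1 strain exposed to compounds; growth inhibition measured relative to vehicle-treated controls.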

[3] = NCI Yeast Anticancer Drug Screen. Data for the rad50EPP+ strain (AID 151);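 note: 0% = growth of vehicle-treated control cultures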; conditions: S. cerevisiae rad50 mutant strain, hits give high values
Summary of the method: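 In this screen, rad50EPP+ yeast were exposed to compounds. Growth inhibition was scored against vehicle-treated controls.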

[4] = NCI Yeast Anticancer Drug Screen. Data for the mgt1 strain (AID 153); conditions: S. cerevisiae mgt1 mutant growth inhibition, hits give high values
Summary of the method: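 mgt1 strain exposed; growth vs vehicle control recorded as inhibition.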

[5] = NCI Yeast Anticancer Drug Screen. Data for the rad50 strain (AID 155);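 note: 0% = growth of vehicle-only cultures of the same strain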; conditions: S. cerevisiae rad50 strain growth inhibition, hits give high values
Summary of the method: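 Yeast carrying a defined DNA repair defect were exposed to test compounds, and growth was compared with vehicle-treated controls to give percent inhibition.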

[6] = NCI Yeast Anticancer Drug Screen. Data for the mec2-1 strain (AID 157); conditions: S. cerevisiae mec2-1 strain, hits give high values
Summary of the method: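 Vehicle-treated cultures served as reference for growth inhibition of compound-exposed mec2-1 yeast.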

[7] = NCI Yeast Anticancer Drug Screen. Data for the rad14 strain (AID 159);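 note: 0% = growth of vehicle-treated control cultures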; conditions: S. cerevisiae rad14 strain growth inhibition, hits give high values
Summary of the method: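 Yeast cells carrying a defined DNA-repair defect were exposed to compounds, and growth inhibition was calculated relative to vehicle-treated control cultures.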

[8] = NCI Yeast Anticancer Drug Screen. Data for the sgs1 mgt1 strain (AID 161);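 note: 0% = growth of cultures given vehicle only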; conditions: S. cerevisiae sgs1 mgt1 strain, hits give high values
Summary of the method: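 Test agents were incubated with a DNA-repair-mutant yeast strain. Growth was then read and compared against vehicle-treated controls.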

[9] = NCI Yeast Anticancer Drug Screen. Data for the cln2 rad14 strain (AID 165);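 note: 0% = growth equal to vehicle treated cultures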; conditions: S. cerevisiae cln2 rad14 strain, hits give high values
Summary of the method: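 Each compound was tested on cln2 rad14 yeast. Inhibition of growth was calculated against vehicle-exposed controls.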

[10] = NCI Yeast Anticancer Drug Screen. Data for the bub3 strain (AID 167); conditions: S. cerevisiae bub3 mutant strain, hits give high values
Summary of the method: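 Compounds were applied to a genetically altered yeast strain carrying a cell-cycle control defect. Growth inhibition was scored against vehicle-treated controls.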

[11] = NCI Yeast Anticancer Drug Screen. Data for the wt2 strain (AID 169);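 note: 0% = growth of vehicle-treated yeast cultures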; conditions: S. cerevisiae wt2 strain growth inhibition, hits give high values
Summary of the method: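 Inhibition of yeast growth was determined after compound treatment, normalised to controls receiving only vehicle.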

[12] = NCI Yeast Anticancer Drug Screen. Data for the mlh1 strain (AID 171);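 note: 0% = growth of vehicle-treated control cultures of the same strain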; conditions: S. cerevisiae mlh1 strain growth inhibition, hits give high values
Summary of the method: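 Vehicle-normalised growth inhibition of a repair- or checkpoint-altered yeast strain following compound treatment.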

[13] = NCI Yeast Anticancer Drug Screen. Data for the mlh1 rad18 strain (AID 175); conditions: S. cerevisiae mlh1 rad18 strain growth inhibition, hits give high values
Summary of the method: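 Vehicle-treated cultures served as the reference for growth inhibition in a yeast strain carrying DNA damage repair alterations exposed to each compound.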

[14] = NCI Yeast Anticancer Drug Screen. Data for the rad18 strain (AID 177); conditions: S. cerevisiae rad18 mutant growth inhibition, hits give high values
Summary of the method: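 Test articles were incubated with altered yeast defective in DNA damage repair. Results are given as inhibition of growth versus vehicle.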

[15] = NCI Yeast Anticancer Drug Screen. Data for the CLN2oe strain (AID 163);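 note: 0% = growth of vehicle-only control cultures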; conditions: S. cerevisiae CLN2oe strain, hits give high values
Summary of the method: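 Inhibition relative to vehicle-treated yeast is reported. Cells: strain with genetic alteration in cell-cycle control, grown with compound.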

[16] = NCI Yeast Anticancer Drug Screen. Data for the sgs1 strain (AID 173);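 note: 0% = growth of vehicle-only control cultures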; conditions: S. cerevisiae sgs1 mutant, hits give high values
Summary of the method: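 Screen format: yeast with repair or checkpoint alterations, compound exposure, growth read relative to vehicle.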

[17] = at 5.0 µM (retest, dose inferred, filed as 0.5)
[18] = at 50.0 µM (retest, dose inferred, filed as 5.0)

Measured: growth inhibition

COc1ccc2nc3c([N+](=O)[O-])ccc(NCCN(C)C)c3c(NCCN(C)C)c2c1
inactive: [1]; at 1.2 µM 15% | [1]; at 3.7 µM 10% | [1]; at 11.0 µM 26% | [1]; at 33.0 µM 28% | [1]; at 100.0 µM 23% | [2]; at 1.2 µM -3% | [2]; at 3.7 µM -3% | [2]; at 11.0 µM -3% | [2]; at 33.0 µM -2% | [2]; at 100.0 µM 0% | [3]; at 1.2 µM 0% | [3]; at 3.7 µM 3% | [3]; at 11.0 µM 1% | [3]; at 33.0 µM 5% | [3]; at 100.0 µM 14% | [4]; at 1.2 µM 0% | [4]; at 3.7 µM 2% | [4]; at 11.0 µM 1% | [4]; at 33.0 µM 1% | [4]; at 100.0 µM 2% | [5]; at 1.2 µM -1% | [5]; at 3.7 µM 0% | [5]; [17] 16% | [5]; at 11.0 µM 0% | [5]; at 33.0 µM 2% | [5]; [18] 33% | [5]; at 50.0 µM 26.9% | [5]; at 100.0 µM 12% | [6]; at 1.2 µM -1% | [6]; at 3.7 µM -4% | [6]; [17] 15% | [6]; at 11.0 µM -5% | [6]; at 33.0 µM 0% | [6]; [18] 17% | [6]; at 50.0 µM 35% | [6]; at 100.0 µM 3% | [7]; at 1.2 µM -2% | [7]; at 3.7 µM -3% | [7]; at 11.0 µM -3% | [7]; at 33.0 µM -4% | [7]; at 100.0 µM 1% | [8]; [17] -2% | [8]; [18] 14% | [8]; at 50.0 µM 3.95% | [9]; [17] 29% | [9]; [18] 61% | [9]; at 50.0 µM 62.4% | [10]; at 1.2 µM -3% | [10]; at 3.7 µM -7% | [10]; [17] 14% | [10]; at 11.0 µM 1% | [10]; at 33.0 µM -3% | [10]; [18] -1% | [10]; at 50.0 µM 20.4% | [10]; at 100.0 µM -3% | [11]; at 1.2 µM -3% | [11]; at 3.7 µM 0% | [11]; at 11.0 µM -1% | [11]; at 33.0 µM -1% | [11]; at 100.0 µM -2% | [12]; at 1.2 µM -1% | [12]; at 3.7 µM -2% | [12]; at 11.0 µM -1% | [12]; at 33.0 µM -1% | [12]; at 100.0 µM 1% | [13]; [17] -7% | [13]; [18] 24% | [13]; at 50.0 µM -21.4% | [14]; at 1.2 µM 6% | [14]; at 3.7 µM 6% | [14]; at 11.0 µM 7% | [14]; at 33.0 µM 1% | [14]; at 100.0 µM -6%

O=C(/C=C\c1ccc(Cl)cc1Cl)c1cccs1
active: [8]; [18] 71% | [10]; [18] 85% | [13]; [18] 88% | [14]; at 33.0 µM 73% | [14]; at 100.0 µM 84%
inactive: [1]; at 1.2 µM -2% | [1]; at 3.7 µM -3% | [1]; at 11.0 µM 3% | [1]; at 33.0 µM 10% | [1]; at 100.0 µM 16% | [2]; at 1.2 µM -2% | [2]; at 3.7 µM 0% | [2]; at 11.0 µM -5% | [2]; at 33.0 µM -6% | [2]; at 100.0 µM -7% | [3]; at 1.2 µM 9% | [3]; at 3.7 µM 23% | [3]; at 11.0 µM 47% | [3]; at 33.0 µM 55% | [3]; at 100.0 µM 58% | [4]; at 1.2 µM -4% | [4]; at 3.7 µM -6% | [4]; at 11.0 µM -4% | [4]; at 33.0 µM 2% | [4]; at 100.0 µM 5% | [5]; at 1.2 µM -1% | [5]; at 3.7 µM -2% | [5]; [17] 0% | [5]; at 11.0 µM 0% | [5]; at 33.0 µM 0% | [5]; [18] 61% | [5]; at 50.0 µM -9.15% | [5]; at 100.0 µM 5% | [6]; at 1.2 µM -6% | [6]; at 3.7 µM -2% | [6]; [17] -10% | [6]; at 11.0 µM 1% | [6]; at 33.0 µM 10% | [6]; [18] 18% | [6]; at 50.0 µM -6.25% | [6]; at 100.0 µM 10% | [7]; at 1.2 µM -2% | [7]; at 3.7 µM 1% | [7]; at 11.0 µM 5% | [7]; at 33.0 µM 9% | [7]; at 100.0 µM 7% | [8]; [17] 0% | [8]; at 50.0 µM 10.2% | [9]; [17] 9% | [9]; [18] 27% | [9]; at 50.0 µM -29.9% | [10]; at 1.2 µM 10% | [10]; at 3.7 µM 22% | [10]; [17] 30% | [10]; at 11.0 µM 38% | [10]; at 33.0 µM 47% | [10]; at 50.0 µM 54.9% | [10]; at 100.0 µM 48% | [12]; at 1.2 µM -4% | [12]; at 3.7 µM 0% | [12]; at 11.0 µM 1% | [12]; at 33.0 µM 7% | [12]; at 100.0 µM 12% | [13]; [17] 27% | [13]; at 50.0 µM 1.1% | [14]; at 1.2 µM 3% | [14]; at 3.7 µM 6% | [14]; at 11.0 µM 29%

O=C(Cc1csc2[n+]1C(=O)/C(=C/c1ccc(Cl)cc1)S2)Nc1ccccc1
inactive: [1]; at 1.2 µM 15% | [1]; at 3.7 µM 4% | [1]; at 11.0 µM 20% | [1]; at 33.0 µM 49% | [2]; at 1.2 µM -84% | [2]; at 3.7 µM -1% | [2]; at 11.0 µM 0% | [2]; at 33.0 µM 16% | [2]; at 100.0 µM 60% | [3]; at 1.2 µM 2% | [3]; at 3.7 µM 8% | [3]; at 11.0 µM 34% | [3]; at 33.0 µM 65% | [4]; at 1.2 µM -1% | [4]; at 3.7 µM 1% | [4]; at 11.0 µM 7% | [4]; at 33.0 µM 54% | [5]; at 1.2 µM -2% | [5]; at 3.7 µM 1% | [5]; [17] 24% | [5]; at 11.0 µM 9% | [5]; at 33.0 µM 43% | [6]; at 1.2 µM -3% | [6]; at 3.7 µM 5% | [6]; [17] 25% | [6]; at 11.0 µM 13% | [6]; at 33.0 µM 39% | [6]; at 100.0 µM 62% | [7]; at 1.2 µM 0% | [7]; at 3.7 µM 4% | [7]; at 11.0 µM 10% | [7]; at 33.0 µM 33% | [7]; at 100.0 µM 69% | [15]; at 1.2 µM -6% | [15]; at 3.7 µM -14% | [15]; at 11.0 µM -12% | [15]; at 33.0 µM 8% | [15]; at 100.0 µM 47% | [10]; at 1.2 µM -8% | [10]; at 3.7 µM -8% | [10]; at 11.0 µM -7% | [10]; at 33.0 µM 11% | [10]; at 100.0 µM 12% | [11]; at 1.2 µM -3% | [11]; at 3.7 µM -3% | [11]; at 11.0 µM 7% | [11]; at 33.0 µM 60% | [12]; at 1.2 µM -1% | [12]; at 3.7 µM 1% | [12]; at 11.0 µM 8% | [12]; at 33.0 µM 52% | [16]; at 1.2 µM 2% | [16]; at 3.7 µM 11% | [16]; at 11.0 µM 32% | [13]; [17] 20% | [14]; at 1.2 µM 0% | [14]; at 3.7 µM 5% | [14]; at 11.0 µM 21% | [14]; at 33.0 µM 56% | [14]; at 100.0 µM 69%
active: [1]; at 100.0 µM 87% | [3]; at 100.0 µM 75% | [4]; at 100.0 µM 87% | [5]; [18] 98% | [5]; at 50.0 µM 98.5% | [5]; at 100.0 µM 78% | [6]; [18] 99% | [6]; at 50.0 µM 98.8% | [10]; [17] 97% | [10]; [18] 99% | [10]; at 50.0 µM 98.8% | [11]; at 100.0 µM 82% | [12]; at 100.0 µM 75% | [16]; at 33.0 µM 72% | [16]; at 100.0 µM 89% | [13]; [18] 98% | [13]; at 50.0 µM 98.3%
